Results published in ChEMBL document CHEMBL4513216, “Probing the Open Global Health Chemical Diversity Library for Multistage-Active Starting Points for Next-Generation Antimalarials” (ACS Infect Dis, 2020).
Hit rate of the full screen: of about 69,000 compounds, about 8,600 (12%) showed an effect of 50% or more. The entries come from a sample that favours strong results as a whole.

Tested on: Plasmodium berghei
Experiment: Screen against P. berghei liver stage (PbLuc), transformed with Luciferase, at 10uM
Type: functional, HepG2
Settings: tested at 10 uM

SMILES	INHIBITION [%]
CC(C)Nc1cc(N2CCC(n3cc(C4CC4)nn3)CC2)ncn1	24.7
COc1cccc(NC(=O)Cn2cc(-c3ccccc3)ncc2=O)c1	28.2
Cc1cc(CN2CCN(C(=O)NC(C)c3cccs3)CC2)on1 (configuration not stated)	38.9
COCCC(=O)N(C)CCC1=CCN(C)CC1	-6.274
Cc1n[nH]c(C)c1-c1cnc(CC2CCN(C(C)C)CC2)cn1	23.2
O=C(NCc1ccc(Cl)cc1)C1=NOC2(CCNC2)C1 (configuration not stated)	1.71
c1cnnc(N[C@@H]2CC[C@@H]3CN(Cc4ccc5[nH]ccc5c4)C[C@@H]32)c1	27.2
CCc1nc(C2CCCN2Cc2nnc(CC)o2)no1 (configuration not stated)	-0.219
COc1ccc(S(=O)(=O)N2CCC[C@@H]3CN(C(=O)C4CC4)C[C@@H]32)cc1	54
CC(NCc1cccn1C)c1noc(-c2ccc(Cl)cc2)n1 (configuration not stated)	-1.15
c1cc(-c2nc(C3CCN(Cc4ccsc4)CC3)no2)ccn1	50.8
COCCc1noc(CNC2CCCC(C)(C)C2)n1 (configuration not stated)	20.2
COc1ccc(NC(C)c2nnnn2-c2ccccc2)cc1F (configuration not stated)	54.3
COC(=O)N1CC[C@@]2(C1)[C@H](OC)CN(c1ccccc1)S2(=O)=O	31.3
Cc1cc(Nc2cnccn2)cc(C2CCCNC2)n1 (configuration not stated)	19.5
O=C(c1ccccn1)N1C[C@H]2CC[C@@H](C1)N(C(=O)Cc1cccs1)C2	4.13
CC1(c2ccccc2)CCCN(Cc2cncn2C2CCCC2)C1 (configuration not stated)	89.6
Cc1nc(CN2CCCC(NCCCOc3ccc(F)cc3)C2)no1 (configuration not stated)	19.4
CC1=N[C@@]2(CC[C@@H]3CN(C(=O)NCCc4ccccc4)C[C@@H]32)C(=O)N1	13.6
Cc1ccc(C(=O)N2C[C@@H](OCc3cccnc3)[C@H]3OCCC[C@@H]32)o1	35.4
O=C(c1c(O)cnc2ccccc12)N1CCN(CC(F)F)CC1	-32.1
CCn1ccnc1CN1CCCC1C(=O)Nc1nccs1 (configuration not stated)	72.2
O=C(CN1CCCC1Cn1cncn1)NCCc1c(F)cccc1F (configuration not stated)	57.2

SMILES	INHIBITION [%]
CCc1nc(CN2CCN(C(=O)c3cnccn3)CC2)cs1	9.94
Cc1cnnn1Cc1nnn2c1CN(Cc1cccs1)CCC2	45.8
CN(CC(=O)N1CCOCC(CO)C1)Cc1ccccn1 (configuration not stated)	19.5
CC(C)(C)c1cnc(CN2CCC(CN3CCOCC3)CC2)o1	66.3
COc1ccc(CN2CCC(O)CC2)c(OC)c1	1.81
FC(F)(F)CCc1ncnn1-c1ccc2c(c1)OCO2	-147
COCC1CN(Cc2ccsc2)Cc2nn(C)cc21 (configuration not stated)	22.2
COCc1cnc2n1CCN(C(=O)c1cnc3ccccc3c1)C2C (configuration not stated)	11.3
Cc1ncccc1NS(=O)(=O)Cc1cccc(F)c1	3.19
O=C(O)c1cc(C=Cc2cccc3ccccc23)ncn1	8.05
Cn1nccc1-c1ncc2c(c1C(=O)O)CCN(Cc1ccncc1)C2	20.1
Cn1c(=O)[nH]c(=O)n2c(CC(=O)Nc3ccc(Cl)c(Cl)c3)cnc12	20.1
Cc1cc(O)cc(=O)n1CCCC(=O)Nc1n[nH]c2ccccc12	9.96
CN(CC1CC1)c1ccc2ccc(C(=O)NCCN3CCOCC3)cn12	23.2
COc1ncccc1C(=O)Nc1cccc(C[S+](C)[O-])c1C (configuration not stated)	-32.2
Cc1noc(C)c1CN(C)C(C)c1cccs1 (configuration not stated)	46.4
O=C(NCC(=O)N1CCCC1)c1nc(Cc2c(Cl)cccc2Cl)no1	-32.8
Cc1nc2ccc(CN3CC4(CCOC4)CCC3=O)cc2[nH]1 (configuration not stated)	67.4
Cc1occc1C(=O)N1CCC[C@]2(C[C@@H](OCc3ccncc3)CO2)C1	-9.67
COc1ccc(CN2CCc3ncnc(C4CC4)c3CC2)cc1	47.4
COc1ccc(CCN2C(=O)O[C@@H]3CN(C)C[C@@H]32)cc1	51.2
Cn1ccnc1CN1CCC2(COCCN(S(=O)(=O)C3CC3)C2)C1 (configuration not stated)	64.3
CCc1nc2n(n1)CC(Nc1cc(C)nc3ncnn13)CC2 (configuration not stated)	3.95

SMILES	INHIBITION [%]
CC(C)(C)c1nc(CN2CCC(N3CCCCC3)CC2)no1	56.3
CN(C)C(=O)CS(=O)(=O)Cc1cc(Cl)c2c(c1)OCCCO2	21.8
COc1coc(CN2CCCC3(CCC(=O)N(CC4CC4)C3)C2)cc1=O (configuration not stated)	33.2
CC(C)Oc1ccc(CN2CCCC(N3CCOCC3)C2)cc1CO (configuration not stated)	82.9
CN1CCN(C2COC3(CCN(CC4CC4)CC3)C2)CC1 (configuration not stated)	-30.1
Fc1ccccc1CN1CCCC(NC2CCOCC2)C1 (configuration not stated)	49.4
Cc1ccc(N2CC[C@H]3O[C@H](C(=O)N4CCCCO4)CC[C@H]32)nn1	46.4
O=C(NCc1ccccc1)N1Cc2nc(COCC3CC3)oc2C1	44.2
CS(=O)(=O)N1CCOCC12CCN(Cc1ccoc1)CC2	34.5
CC(C)(C)OC(=O)N1CCN(c2ccc(F)cc2)CC1C(=O)O (configuration not stated)	-5.8
COCCCN1CCN([C@@H]2c3ccccc3C3(CCNCC3)[C@H]2O)CC1	58.1
Cc1csc(NC(=O)c2cnc(C3CCNCC3)cn2)n1	24.4
CCN1CCN(c2ccc(CNC(=O)c3sccc3C)cn2)CC1	-23.8
CCN1CC[C@@]2(C(=O)N(C)C)CCN(S(=O)(=O)c3ccccc3)CC[C@@H]12	-89.8
Cc1cnc(C(=O)NCc2cccnc2OC(C)C)cn1	33.7
CN(C)c1ncc2c(O)nc(C3CCCNC3)cc2n1 (configuration not stated)	24.8
Cn1cccc1C(=O)N1CCc2ncnc(C3CC3)c2CC1	35.8
CCOC(=O)N1CCN(c2nc(NCCCO)c3ccccc3n2)CC1	51.3
O=C(c1cscn1)N1CCC2(CC1)CN(c1ccccn1)CCO2	34.6
CCOCC(=O)NC(C)c1cc(C)ccc1C (configuration not stated)	30.5
O=C(CCN1CCOCC1)NC(Cc1ccsc1)c1nccs1 (configuration not stated)	5.055
Cc1cc(N2CCC(Cc3ccncc3)C2)ncn1 (configuration not stated)	-2.09
CN(c1ncc(S(N)(=O)=O)s1)C1CCc2ccccc21 (configuration not stated)	36.5

SMILES	INHIBITION [%]
COc1ccc2c(c1)NC(=O)C2OC(=O)CCc1ccc(F)cc1 (configuration not stated)	14.9
CCOC1COC2(CCN(Cc3ccc(C)c(C)c3)CC2)C1 (configuration not stated)	30.9
CNCCc1nc2cc(F)ccc2[nH]1	-2.37
Cc1nccn1Cc1cccc(CNC(=O)c2ccn(C)c(=O)c2)c1	53.8
CCn1cc(CN2CCCN(C(=O)c3ccoc3)CC2)cn1	41.2
O=S(=O)(c1cccnc1)N1C[C@@H]2COC[C@]2(COCC2CC2)C1	65.1
CCn1c(C)nnc1SCCNc1cc(OC)ncn1	22.1
CC(C)n1nc(CN(C)C)c2c1CN(C(=O)CC1CC1)CC2	61.5
CCc1nnc(SCC(=O)N2C[C@H]3CC[C@@H](C2)N(CC=C(C)C)C3)[nH]1	26.7
CN(Cc1cn2c(n1)CN(C1CCOC1)CC2)Cc1ccco1 (configuration not stated)	10
CC(CNC(=O)c1cccc(-n2cccn2)c1)Cn1ccnc1 (configuration not stated)	-13.6
CC(C)c1nc2c(n1C)CCN(Cc1nc(-c3ccco3)no1)C2	7.08
CNC(=O)Cc1ccc(-n2ccnc2-c2ccc(C(=O)O)s2)cc1	51.2
COc1c(Br)c(C(=O)NC2CCCCC2)nn1C	-37.1
CCNC(=O)NC1CCC(Oc2ccccc2C#N)CC1 (configuration not stated)	40.2
CCOC(=O)c1c(NC(=O)CN2CCN(C(C)=O)CC2)sc(C)c1C	-13.5
Cc1noc(C)c1CN(Cc1ccccc1)C(C)C	60.2
Cc1nc(C)c(CN2CCC(N(C)Cc3nnc(C4CC4)o3)C2)s1 (configuration not stated)	-21.9
CCN1CCCn2c(nc(CNC(=O)c3cnoc3C)cc2=O)C1	-24
CC(C)=CCN1CCC(c2nnc(CN3CCN(C)CC3)n2C)CC1	25.4
CC(C)c1nnc(CN2CCC3(CC2)Nc2ccccc2NC3=O)o1	-20.7
Cc1ccsc1C(=O)N1CCC(O)(CN2CCc3ccccc3C2)C1 (configuration not stated)	33.7
c1cncc(NCCNC2CCCNC2)c1 (configuration not stated)	4.95

SMILES	INHIBITION [%]
COc1ccccc1OCCCN1CCNC1=O	12.9
OC(CN1CCN(CC2CCCCC2)CC1)c1ccccc1 (configuration not stated)	93.8
CCCc1cc(N2CCC(Cc3cccc(C(N)=O)c3)C2)nc(C)n1 (configuration not stated)	5.67
COc1cccc(CNCc2c(C)nn(C)c2N(C)C)c1	38.95
NC(=O)c1ccccc1Oc1cccc(C2CCCNC2)n1 (configuration not stated)	-13.2
CCC(C)C(=O)N(CC(=O)OC)c1cccc(C)n1 (configuration not stated)	10.6
CCn1c(CN(C)Cc2cnc(C)s2)nc2cc(F)ccc21	-2.09
CCN(C(=O)NCc1ccccc1OC(F)F)C(C)c1cccnc1 (configuration not stated)	50.1
Cc1cnn(CC2CCCCN2C(=O)c2c(C)noc2C)c1 (configuration not stated)	11.4
CCOCc1nc2c(c(NC(CC)c3ccnn3C)n1)CCNCC2 (configuration not stated)	40.6
Cc1cc(N[C@H]2CCCN(Cc3ccccc3)C2)n2nc(C)cc2n1	63.7
COc1cc(-c2n[nH]c(CO)n2)cc(OC)c1OC	17.1
COc1ccc(-n2cccn2)c(CN2CCC(O)(CO)CC2)c1	21.2
COCCCC1(CO)CCCN(Cc2nccs2)C1 (configuration not stated)	75.2
CC(=O)c1ccc(N2CCCC(CO)(CCc3ccccc3)C2)nc1 (configuration not stated)	43.7
Cc1c(CN2CCc3nc4sccc4c(=O)n3CC2)cnn1C	-12.4
CC(C)c1nn(C)c(N2CCOCC2)c1CNCCC(=O)N(C)C	24.95
CNC(=O)CN1CCOCC2(C1)CN(C(=O)C(C)C)CCO2 (configuration not stated)	-15.7
O=C([C@@H](O)Cc1ccccc1)N1CCCn2cncc2C1	18.6
O=C(c1cccnc1)N1Cc2nccn2CC(COc2cccnc2)C1 (configuration not stated)	9.51
